Screening data: PubChem, The Scripps Research Institute Molecular Screening Center
In the library only some 5.7% were active in any assay of this set; here they are far more common.
DAX1 inh-1: DAX1 (NR0B1) inhibitors, primary screen, cell-based, HEK293, Gal4-DAX1, luciferase luminescence | Nuclear receptor subfamily 0 group B member 1 (Homo sapiens), P51843 | HEK293 Gal4-DAX1 luciferase reporter | inhibition, % at 6.75 µM | 340,000 tested, 0.99% active;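 active = inhibition above the mean over all tested compounds plus 3 SD, cut at about 4.2% in these data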;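 also: 0% = DAX1-transfected cells with DMSO and 100% = empty-vector control cells with DMSO; inhibition shows as a rise in luminescence from relieved DAX1 repression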
Target sequence (P51843 207-470 limits assumed): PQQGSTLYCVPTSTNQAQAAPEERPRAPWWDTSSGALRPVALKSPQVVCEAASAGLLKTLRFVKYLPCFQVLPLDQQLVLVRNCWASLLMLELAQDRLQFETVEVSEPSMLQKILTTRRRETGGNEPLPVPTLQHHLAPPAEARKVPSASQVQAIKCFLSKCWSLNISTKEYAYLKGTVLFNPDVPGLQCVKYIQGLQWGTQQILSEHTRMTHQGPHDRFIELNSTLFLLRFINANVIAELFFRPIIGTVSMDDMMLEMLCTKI
hcDAF-12 act: H. contortus DAF-12 nuclear receptor activators, primary screen, cell-based, luminescence, HEK293, lit1-tk-luc reporter; 370,000 tested, 1.4% active; activation, % at 6.8 µM; AID 652067, 2013; HEK293 hcDAF-12 lit1-tk-luc reporter; 0% DMSO, 100% Δ7-dafachronic acid;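 active = activation above the mean of all tested compounds plus 3 SD, cut at about 5.5% in these data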;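 also: 100% = response to 3 µM Δ7-dafachronic acid high control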
hgDAF12 agonist: H. glycines DAF-12 receptor agonists, primary screen, cell-based, luminescence, HEK293, GAL4 fusion, UAS-luciferase. HEK293 GAL4-hgDAF12 UAS-luciferase reporter, agonist luminescence; normalized to butyrate control. activation, % at 6.8 µM. 370,000 tested, 1.8% active. AID 687014, 2013;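 active = activation above a cutoff set at the mean of all screened compounds plus 3 SD, cut at about 10% in these data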;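 also: 0% = DMSO wells and 100% = sodium butyrate wells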
AHR act: AHR activators, primary screen, cell-based, luminescence, luciferase reporter, human; Aryl hydrocarbon receptor (Homo sapiens), P35869; AHR-responsive luciferase reporter cells; activation, % at 5 µM; 320,000 tested, 2.5% active; AID 2796, 2010; in the data active = activation above about 47%;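 also: 0% = vehicle wells and 100% = reference agonist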
DAX1 inh-2: DAX1 (NR0B1) inhibitors on StAR promoter, primary screen, cell-based, luminescence, SF-1 (NR5A1), full-length DAX-1; HEK293T StAR-luciferase reporter, SF-1/DAX-1 repression relief; inhibition, % at 6.8 µM; 370,000 tested, 1.1% active;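 active = inhibition above the mean over all tested compounds plus 3 SD, cut at about 3.6% in these data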;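 also: 0% = DAX-1 cells with DMSO and 100% = cells lacking DAX-1 with DMSO; higher inhibition means more luminescence from relief of DAX-1 repression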
ssDAF-12 act: S. stercoralis DAF-12 nuclear receptor activators, primary screen, cell-based, luminescence, HEK293, GRIP1 co-expression, lit1-tk-luc. Nuclear hormone receptor DAF-12 (Strongyloides stercoralis). HEK293 ssDAF-12/GRIP1 lit1-tk-luc reporter; % of 3 µM dafachronic acid response. activation, % at 6.8 µM. 370,000 tested, 1% active;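 active = activation above the mean over all tested compounds plus 3 SD, cut at about 0.9% in these data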;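 also: 0% = DMSO-only wells and 100% = 3 µM delta7-dafachronic acid wells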
Starred values were filed as active, the others as inactive; · = not tested or not shown.

SMILES	DAX1 inh-1	hcDAF-12 act	hgDAF12 agonist	AHR act	DAX1 inh-2	ssDAF-12 act
CC(=O)Nc1ccc(NC(=O)C2CCCN2C(=O)Nc2ccc(F)c([N+](=O)[O-])c2)cc1 (configuration not stated)	4.9*	0	3	-2	1	-2
O=C(Cn1nc(-c2ccccc2F)ccc1=O)Nc1ccc(S(=O)(=O)N2CCCCCC2)cc1	6.6*	0	-3	7	0	-1
COc1cccc(/C=C/C(=O)OCC(=O)c2ccccc2)c1OC	-1	6.1*	13*	0	3	0
Brc1ccc(C2=CC(c3cccs3)n3ncnc3N2)cc1 (configuration not stated)	0	0	1	85*	-1	0
Nc1nc(NCCCN2CCOCC2)nc(Nc2ccc(Cl)cc2)c1[N+](=O)[O-]	·	0	0	74*	1	-2
COC(=O)c1cc(OC)c(OC)cc1NC(=O)Cc1ccccc1[N+](=O)[O-]	-1	-2	-3	7	-1	-1
C=CCc1c(C)nc(SC)nc1Nc1ccc(C(=O)O)cc1	2	0	-1	-2	1	-2
O=C(O)C1CC(c2ccccc2)=Nc2ccccc2S1 (configuration not stated)	3	5	8	53*	1	0
O=c1[nH]c(/C(Cl)=C/c2cc(Cl)ccc2O)nc2cc(Cl)ccc12	-1	-2	-3	34	-1	-2
Cc1cc(Cl)cc(C)c1OCCCCCn1ccnc1	0	-1	-4	28	0	-1
COc1ccc(NC(=O)c2ccc3c(c2)OCO3)cc1[N+](=O)[O-]	-1	1	4	6	0	0
O=C(Nc1ccccc1)c1ncoc1-c1ccc(Cl)cc1	2	4	3	57*	0	0
Cc1nc2c3ccccc3n(CC#N)c(=O)n2n1	0	6.1*	8	15	1	0
COc1cccc(CNC(=O)c2ccc3c(c2)N(C)CCS3)c1OC	1	0	2	56*	1	-1
O=P(CCNCc1ccco1)(c1ccccc1)c1ccccc1	-1	0	1	4	0	-1
NC(=O)C1=C(N)c2ccccc2C1c1ccccc1 (configuration not stated)	2	0	1	·	1	0
Cc1c(C(=O)OCC(=O)Nc2ccc(N3CCOCC3)cc2)oc2ccccc12	0	1	-1	3	0	-1
C=CCOc1cccc(C2c3c(oc4ccccc4c3=O)C(=O)N2c2ccccn2)c1 (configuration not stated)	1	2	0	6	0	-1
Nc1c(C(=O)Nc2ccccc2)sc2nc3c(c(-c4ccco4)c12)CCC3	2	-1	2	15	0	-1
C[n+]1c2n(c3ccccc31)N=C(c1ccc(Cl)cc1)CS2	-4	-2	-8	64*	-3	-2
COc1ccccc1NC(=O)c1c([N+](=O)[O-])cnn1C	1	1	0	61*	1	-1
CCOC(=O)N1CCC(NC(=O)c2cc(S(=O)(=O)N3CCCCC3)ccc2F)CC1	-1	0	1	-1	-1	-1
O=C(Nc1cccc(-c2csc(Nc3ccc(Cl)cc3)n2)c1)c1cc([N+](=O)[O-])cc(C(F)(F)F)c1	2	1	0	56*	1	0
Cc1ccc(NC(=O)Nc2ccc(Cl)cc2)c(Br)c1	0	1	3	-3	0	0
COc1ccc(C(=O)C(CCC(CNC(C)(C)C)C(=O)c2ccc(OC)cc2)CNC(C)(C)C)cc1 (configuration not stated)	-5	-3	-6	-1	-2	-2
SMILES	DAX1 inh-1	hcDAF-12 act	hgDAF12 agonist	AHR act	DAX1 inh-2	ssDAF-12 act
CCc1ccc(CNC(=O)c2cc3c(C)nc4ccccc4c3o2)cc1	-2	-4	-4	2	-4	-2
COc1cccc(N(C(=O)c2ccco2)c2nc(-c3sc(NC(=O)c4ccco4)nc3C)cs2)c1	1	-1	1	65*	-1	-2
C=C(C)COc1ccc(-c2[nH]ncc2-c2ccc(Br)cc2)c(O)c1	-4	0	5	16	-2	-1
O=C(CN1C(=O)NC2(CCCC2)C1=O)NNC(=O)c1ccccc1	-1	-1	1	6	2	-1
O=C(Cc1coc2ccc3ccccc3c12)NCc1ccccc1	0	-1	-3	6	0	-2
O=C(OCc1nnc(-c2ccccc2)o1)C12CC3CC(CC(Br)(C3)C1)C2	4.8*	0	2	·	1	-1
CC1CN(C(C)C)C(=S)NC1=O (configuration not stated)	-1	-1	-1	·	3.6*	-1
COc1cc(OC)c(C(=O)O/N=C(\N)c2ccccc2)cc1OC	1	-2	6	78*	0	-1
O=C(Cn1cc([N+](=O)[O-])cn1)Nc1ccccn1	1	-1	-2	3	0	-1
O=C(COc1ccccc1)NCC(=O)Nc1ccncc1	-1	1	11*	4	0	-1
Nn1c(Nc2ccccc2)nc2ccccc21	4.4*	1	8	14	1	0
O=C(Oc1ccccc1C(=O)N1CCOCC1)c1cccc(Br)c1	0	-1	0	-1	0	-1
COCCNc1nc2cc(-c3ccc(F)cc3)sc2c(=O)n1C	·	-1	12*	·	-1	-1
Cn1c(SCC#N)nnc1-c1ccc2c(c1)OCO2	3	-1	1	4	0	-1
CCN(C(=O)CSc1nncn1-c1ccccc1)C1CCS(=O)(=O)C1 (configuration not stated)	0	3	0	0	-1	1
CCCC(=O)NC(=S)c1c(C)n(C)n(-c2ccccc2)c1=O	0	5.8*	-2	2	1	0
N#Cc1cccc2cccc(S(=O)(=O)N3CCOCC3)c12	1	0	0	2	2	0
CCN(CC)c1ccc(/C=N/NC(=O)c2cc3ccccc3[nH]2)cc1	0	0	3	58*	0	0
CCCCNC(=O)C(NC(=O)c1ccc(C(F)(F)F)cc1)C(=O)c1ccccc1 (configuration not stated)	·	0	1	·	0	2.4*
Oc1ccc(NCc2ccccc2OCc2ccccc2F)cc1	-1	0	-2	8	1	-1
COc1cccc(NC(=O)Cn2nnc(C(=O)NCc3cccs3)c2N)c1	2	-1	2	0	0	-1
Cc1ccc2c(c1)c1c3n2CCN(CC#N)C3CCC1 (configuration not stated)	6.5*	0	2	44	1	-1
COc1ccc(NC(=O)c2ccccc2C)cc1	6.3*	2	6	0	2	0
